# Laboratory results published in PubChem BioAssay (NCATS).
# “And” between values parts separate entries of the source, which are not always exact repeats. Identical values can stand only once. Records with an inconclusive call do not appear. Entries that show only a call come without a potency. The source made the active and inactive calls. Unless noted, the call rests on the fitted dose curve.
# What was measured:
# [1] = Inducers of the Endoplasmic Reticulum Stress Response (ERSR) in human glioma: Validation (AID 504836; active means well fitted curve in the direction sought with a large enough effect; an effect the other way counts as inactive or inconclusive)
# How it was run: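 ERSR induction read as luciferase luminescence (Bright-Glo, 10 min at room temperature) in stably transfected human U87-MG glioma cells exposed to compounds for 16 h, using GRP78 as sensor.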
# [2] = qHTS for Inhibitors of the Functional Ribonucleoprotein Complex (vRNP) of Lassa (LASV) Arenavirus: Viability assay - alamar blue signal for LASV Primary Screen (AID 1347083; calls by dose curve; tested in HEK293 reporter line; further: nearly all actives have a fitted effect of over 80% in size; further: potency means the concentration at half of the fitted maximal effect)
# [3] = qHTS for Inhibitors of the Functional Ribonucleoprotein Complex (vRNP) of Lymphocytic Choriomeningitis Arenaviruses (LCMV): Viability assay - alamar blue signal for LCMV Primary Screen (AID 1347085; calls by dose curve; tested in HEK293 reporter line; further: nearly all actives have a fitted effect of over 80% in size; further: potency means the concentration at half of the fitted maximal effect)
# [4] = molecular target: Alpha-galactosidase (Coffea arabica) (UniProt Q42656); test: Counterscreen for Glucocerebrosidase Inhibitors: qHTS Assay for Coffee Bean alpha-Galactosidase at pH 4.5 (AID 957; active means well fitted curve in the direction sought with a large enough effect; an effect the other way counts as inactive or inconclusive)
# How it was run: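 Coffee bean enzyme (2 nM) with 80 uM 4-methylumbelliferyl alpha-D-galactopyranoside in 50 mM citric acid, 0.005% Tween-20, pH 4.5, 20 min at room temperature; compounds 0.7 nM–77 uM. Stopped at pH 10, fluorescence 365/440 nm; AC50 from Hill fits.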
# [5] = molecular target: Alpha-galactosidase (Coffea arabica) (UniProt Q42656); test: Counterscreen for Glucocerebrosidase Inhibitors: qHTS Assay for Coffee Bean alpha-Galactosidase at pH 5.9 (AID 998; active means well fitted curve in the direction sought with a large enough effect; an effect the other way counts as inactive or inconclusive)
# How it was run: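 Compounds were titrated from 0.7 nM to 77 uM against green coffee bean alpha-galactosidase (2 nM) using 80 uM fluorogenic 4-methylumbelliferyl substrate. After 20 min at room temperature, reactions were stopped at pH 10 and read by fluorescence.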
# [6] = Validation screen for inhibitors of Lassa infection (AID 463096)
# [7] = Primary qHTS for Huh7 cytotoxicity: counterscreen for inhibitors of MERS-S pseudotyped particle cell entry (AID 1479147); conditions: outcome: dose series up to 57.1 µM unless noted
# [8] = Primary qHTS for Vero E6 cytotoxicity: counterscreen for inhibitors of SARS-S pseudo-typed particle cell entry (AID 1479150); conditions: outcome: dose series up to 57.1 µM unless noted
# [9] = Cytotoxicity counterscreen for inhibitors of SARS-CoV-2 cell entry (AID 1645845); further: nearly all actives have a fitted effect of over 50% in size
# How it was run: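 48 h compound treatment (after 1 h preincubation), HEK293-ACE2 cells, 37 C/5% CO2; ATP luminescence endpoint; normalized to cell wells and media blanks.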
# [10] = Primary qHTS to identify inhibitors of SARS-CoV-2 cell entry (AID 1645846); conditions: activity change, negative = inhibition: at 57.1 µM (top of the series) unless noted; further: nearly all actives have a fitted effect of over 45% in size
# How it was run: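 Data are normalized to wells receiving SARS-CoV-2-S pseudoparticles and those given bald particles. Entry signal was luciferase luminescence in stable hACE2 Expi293F cells, 48 hr post-infection, after 1 hr compound pretreatment.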
# [11] = qHTS profiling of the MIPE4 collection as inhibitors of Plasmodium falciparum (3D7) proliferation (AID 743344; call rule not given here); conditions: P. falciparum 3D7 in erythrocytes, SYBR Green DNA fluorescence, 72 h; at 28.5 µM (top of the series) unless noted
# How it was run: (§1)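 Erythrocytes infected with P. falciparum (0.3% parasitemia, 2.5% hematocrit) incubated with compounds 72 h at 37 C, 5% CO2. Lysis with saponin/Triton buffer containing SYBR Green I, overnight at room temperature in the dark; DNA fluorescence (485/535 nm) normalised to 0.29 uM artemisinin and DMSO.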
# [12] = qHTS profiling of the MIPE4 collection as inhibitors of Plasmodium falciparum (DD2) proliferation (AID 743345; call rule not given here); conditions: P. falciparum Dd2 in erythrocytes, SYBR Green DNA, 72 h; at 28.5 µM (top of the series) unless noted
# How it was run: as §1
# [13] = qHTS profiling of the MIPE4 collection as inhibitors of Plasmodium falciparum (DD2) proliferation (Rep 2) (AID 743346; call rule not given here); conditions: P. falciparum Dd2 in erythrocytes, SYBR Green DNA, 72 h; at 28.5 µM (top of the series) unless noted
# How it was run: as §1
# [14] = Primary qHTS for inhibitors of MERS-S pseudo-typed particle cell entry (AID 1479149); further: nearly all actives have a fitted effect of over 60% in size
# [15] = Quantitative high throughput screen for delayed death inhibitors of the malarial parasite plastid, 48 hour incubation (AID 488752; active means well fitted curve in the direction sought with a large enough effect; an effect the other way counts as inactive or inconclusive; further: nearly all actives have a fitted effect of over 65% in size)
# How it was run: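 Erythrocytes infected with firefly luciferase-expressing P. falciparum (2% hematocrit, 0.1% parasitemia) cultured with compound for 48 h at 37 C, 5% CO2, in RPMI 1640/0.5% Albumax. Growth inhibition read as loss of luminescence.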
# [16] = molecular target: Bile acid receptor (Homo sapiens) (UniProt Q96RI1); test: qHTS assay for small molecule agonists of farnesoid X receptor signaling (AID 588527); conditions: HEK293T FXR-UAS-bla, beta-lactamase ratio, 16 h; activation: stronger effect = higher value
# How it was run: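 Agonist-mode beta-lactamase reporter in GeneBLAzer FXR-UAS-bla HEK293T cells, titration up to 92 uM, 16 h exposure at 37 C, CCF4 fluorescence. Response scaled to DMSO (0%) and 100 uM chenodeoxycholic acid (100%), then Hill-fitted for EC50 and efficacy.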
# [17] = molecular target: Peroxisome proliferator-activated receptor delta (Homo sapiens) (UniProt Q03181); test: qHTS assay for small molecule agonists of peroxisome proliferator-activated receptor delta signaling (AID 588534)
# How it was run: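 Cells carrying a PPAR-delta beta-lactamase reporter were treated with compounds for 18 h at 37 °C in agonist mode. CCF4 fluorescence was read after 2 h; EC50 and efficacy from Hill fits.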
# [18] = molecular target: Nucleoprotein (Lymphocytic choriomeningitis virus (strain Armstrong)) (UniProt P09992); test: qHTS for Inhibitors of the Functional Ribonucleoprotein Complex (vRNP) of Lymphocytic Choriomeningitis Arenaviruses (LCMV): LCMV Primary Screen - GLuc reporter signal (AID 1347086); further: nearly all actives have a fitted effect of over 70% in size; further: potency means the concentration at half of the fitted maximal effect
# [19] = Primary qHTS for inhibitors of SARS-S pseudo-typed particle cell entry (AID 1479145); further: nearly all actives have a fitted effect of over 45% in size
# Sequence of Alpha-galactosidase (Coffea arabica) (Q42656 whole entry, looked up): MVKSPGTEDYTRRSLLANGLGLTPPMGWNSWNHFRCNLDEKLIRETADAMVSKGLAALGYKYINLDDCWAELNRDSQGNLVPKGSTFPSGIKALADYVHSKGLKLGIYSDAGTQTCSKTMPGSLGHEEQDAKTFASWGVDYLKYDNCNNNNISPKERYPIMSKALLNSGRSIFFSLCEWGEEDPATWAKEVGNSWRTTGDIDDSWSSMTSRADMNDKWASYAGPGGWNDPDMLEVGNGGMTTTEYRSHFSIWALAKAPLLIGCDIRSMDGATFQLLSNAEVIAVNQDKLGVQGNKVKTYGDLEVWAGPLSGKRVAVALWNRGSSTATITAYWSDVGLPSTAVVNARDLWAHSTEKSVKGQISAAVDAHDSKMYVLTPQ
# Sequence of Nucleoprotein (Lymphocytic choriomeningitis virus (strain Armstrong)) (P09992 whole entry, looked up): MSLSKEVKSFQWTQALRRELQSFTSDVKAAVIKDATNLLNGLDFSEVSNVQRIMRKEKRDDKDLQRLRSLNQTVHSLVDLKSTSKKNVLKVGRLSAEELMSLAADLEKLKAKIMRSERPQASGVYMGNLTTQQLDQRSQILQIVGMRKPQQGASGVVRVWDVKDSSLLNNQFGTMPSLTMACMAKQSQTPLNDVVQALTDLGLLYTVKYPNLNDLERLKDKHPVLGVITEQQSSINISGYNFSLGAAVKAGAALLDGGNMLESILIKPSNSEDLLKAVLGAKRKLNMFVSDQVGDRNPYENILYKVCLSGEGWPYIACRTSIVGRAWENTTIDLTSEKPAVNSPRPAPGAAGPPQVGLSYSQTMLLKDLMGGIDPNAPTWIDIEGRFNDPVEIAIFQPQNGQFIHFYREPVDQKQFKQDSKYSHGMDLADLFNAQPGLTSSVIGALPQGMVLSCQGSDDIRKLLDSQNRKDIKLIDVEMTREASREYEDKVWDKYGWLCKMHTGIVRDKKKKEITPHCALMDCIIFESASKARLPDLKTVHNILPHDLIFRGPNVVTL
# Sequence of Bile acid receptor (Homo sapiens) (Q96RI1 whole entry, looked up): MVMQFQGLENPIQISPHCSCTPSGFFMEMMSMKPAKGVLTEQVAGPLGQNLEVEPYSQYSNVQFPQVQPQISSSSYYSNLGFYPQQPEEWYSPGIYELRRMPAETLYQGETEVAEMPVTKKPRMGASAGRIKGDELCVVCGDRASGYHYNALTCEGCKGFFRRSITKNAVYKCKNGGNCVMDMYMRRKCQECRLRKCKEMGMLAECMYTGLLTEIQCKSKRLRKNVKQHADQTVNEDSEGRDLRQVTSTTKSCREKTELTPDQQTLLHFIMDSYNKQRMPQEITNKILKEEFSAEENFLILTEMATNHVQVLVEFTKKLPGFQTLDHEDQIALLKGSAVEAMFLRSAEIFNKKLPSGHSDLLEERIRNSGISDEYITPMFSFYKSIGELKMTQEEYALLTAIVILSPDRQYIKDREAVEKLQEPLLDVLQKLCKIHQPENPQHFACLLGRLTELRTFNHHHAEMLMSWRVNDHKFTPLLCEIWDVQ
# Sequence of Peroxisome proliferator-activated receptor delta (Homo sapiens) (Q03181 whole entry, looked up): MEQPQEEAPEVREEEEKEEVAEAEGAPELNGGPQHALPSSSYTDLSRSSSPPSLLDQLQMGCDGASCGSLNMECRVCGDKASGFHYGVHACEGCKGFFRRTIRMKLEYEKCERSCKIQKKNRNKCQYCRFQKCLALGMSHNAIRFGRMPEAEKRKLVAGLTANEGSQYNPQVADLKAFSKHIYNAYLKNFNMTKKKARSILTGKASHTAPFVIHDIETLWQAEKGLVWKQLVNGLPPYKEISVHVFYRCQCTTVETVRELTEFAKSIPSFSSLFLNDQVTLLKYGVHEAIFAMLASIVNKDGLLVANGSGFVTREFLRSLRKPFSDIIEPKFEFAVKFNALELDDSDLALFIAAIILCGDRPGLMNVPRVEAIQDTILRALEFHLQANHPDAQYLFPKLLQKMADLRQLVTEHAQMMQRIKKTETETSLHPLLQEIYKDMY
structure (smiles),measurement,setting,value
O=C(c1ccc(OCCCc2cnc[nH]2)cc1)C1CC1,outcome,[1],inactive
same,Potency,[2],inactive
same,Potency,[3],inactive
CC(C)NC[C@@H](O)COc1cccc2ccccc12,outcome,[4],inactive
same,outcome,[5],inactive
same,Potency,[6],inactive
same,Potency,[2],inactive
same,Potency,[3],inactive
same,outcome,[7],inactive
same,outcome,[8],inactive
same,Potency,[9],inactive
same,"activity change, negative = inhibition",[10],-4.9%
CC(C)Oc1ccc(C(=O)N[C@H](CNC(=O)CN(C)C)Cc2ccc(-c3cn4cccc([C@H](C)O)c4n3)cc2)cc1Cl,Potency,[2],1930 nM (active)
same,Potency,[3],968 nM (active)
same,Potency,[9],inactive
CC[C@H](CC[C@@H](C)[C@H]1CC[C@H]2[C@@H]3CC=C4C[C@@H](O)CC[C@]4(C)[C@@H]3CC[C@]12C)C(C)C,"parasite growth, % of DMSO control",[11],94%
same,"parasite growth remaining, % of DMSO control (lower = more inhibition)",[12],101%
same,"parasite growth, % of control (lower = inhibition)",[13],179%
same,Potency,[2],8630 nM (active)
same,Potency,[3],2430 nM (active)
CN1CCN2c3ccccc3Cc3ccccc3C2C1 (stereo not drawn),Potency,[6],inactive
same,outcome,[1],inactive
same,Potency,[2],inactive
same,Potency,[3],inactive
same,outcome,[7],inactive
same,Potency,[14],inactive
same,outcome,[8],inactive
same,Potency,[9],inactive
CN(C)Cc1c(C(=O)NCCOc2ccc(C(=O)NO)cc2)oc2ccccc12,Potency,[2],2430 nM (active)
same,Potency,[3],1370 nM (active)
same,Potency,[10],inactive
CC(C)NCC(O)COc1cccc2ccccc12 (stereo not drawn),Potency,[6],inactive
same,Potency,[15],inactive
same,outcome,[1],inactive
same,activation,[16],0.153% (inactive) and 4.79% (inactive)
same,Potency,[17],inactive
same,Potency,[2],inactive
same,Potency,[3],inactive
c1cc(N[C@@H]2CCNC2)nc(-c2cnc3ccc(-c4cn[nH]c4)cn23)c1,Potency,[2],10900 nM (active)
same,Potency,[18],inactive
Cc1cc(C(C)Nc2ccccc2)c2nc(N3CCOCC3)cc(=O)n2c1 (stereo not drawn),Potency,[2],1930 nM (active)
same,Potency,[3],544 nM (active)
same,Potency,[9],inactive
CNC(=O)c1ccc(Nc2cc(Nc3ccccc3S(=O)(=O)C(C)C)c3cc[nH]c3n2)nc1,Potency,[2],8630 nM (active)
same,Potency,[18],27300 nM (active)
Cc1c(C(N)=O)cc([N+](=O)[O-])cc1[N+](=O)[O-],Potency,[2],inactive
same,Potency,[3],inactive
same,Potency,[19],inactive
same,outcome,[7],inactive
same,Potency,[14],inactive
same,outcome,[8],inactive
same,Potency,[9],inactive
same,Potency,[10],inactive
